Results on five compounds are retold here after PubChem BioAssay.

Assay [1] in a line: yeast TOR pathway RPL19A-GFP modulators, primary screen, cell-based, S. cerevisiae, multiplex flow cytometry (AID 1862; in the data active means percent of DMSO control GFP below about 86%;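 further: lower values mimic rapamycin by blocking the RPL19A rise seen in DMSO cells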). The settings on record: S. cerevisiae RPL19A-GFP strain, flow cytometry fluorescence, 3 h; at 10 µM; stronger effect = lower value. Background: In flow cytometry, cells or beads pass a laser one at a time.
The nature of assay [2]: modulators of MEP2-GFP levels in yeast, primary screen, S. cerevisiae, multiplex flow cytometry (AID 1867;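 active means GFP response, as percent of the DMSO control, above the screen-wide mean plus 3 SD, about 139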;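 further: median GFP channel fluorescence of barcode-gated MEP2-GFP cells measured by flow cytometry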). The settings on record: S. cerevisiae MEP2-GFP strain, 3 h, at 10 µM, stronger effect = higher value, 100% means same as DMSO wells.
A short description of assay [3]: modulators of CIT2-GFP expression in yeast, primary screen, S. cerevisiae, GFP fusion, multiplex flow cytometry (AID 1870;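 active means percent response above a set limit, the screen-wide mean plus 3 SD, cut at about 130% in these data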;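 further: barcoded CIT2-GFP strain pooled with four other GFP strains with rapamycin as positive control; median GFP fluorescence per well over plate mean of DMSO wells so 100% = DMSO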). The conditions noted are these: 3 h, at 10 µM, stronger effect = higher value.
Assay [4] is described as follows: modulators of LAP4-GFP expression in yeast, primary screen, S. cerevisiae, multiplex flow cytometry (AID 1873;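 active means GFP signal, as percent of the solvent control, above the screen mean plus 3 SD, about 149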). The conditions noted are these: 3 h, at 10 µM, stronger effect = higher value.
Assay [5] is described as follows: modulators of AGP1-GFP expression in yeast TOR pathway, primary screen, cell-based, multiplex flow cytometry, S. cerevisiae (AID 1887;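 active means GFP signal above the screen-wide mean plus 3 SD, that is over about 124.5% of the solvent control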;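 further: AGP1-GFP fusion strain of S. cerevisiae within a five-strain barcoded multiplex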). The settings on record: 3 h, at 10 µM, stronger effect = higher value.
The nature of assay [6]: inhibitors of CD8+ T cell-vesicle binding, pilot screen, LFA-1/ICAM-1 modulator project, MLPCN validation set, flow cytometry (AID 2523;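 active means response below a set limit, under 55% cells CD8-positive and vesicle-bound, and CD8 cells' 90th-percentile brightness under 279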;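 on vesicle binding response: mean PE anti-B7-1 fluorescence of CD8+ cells relative to row control; 100% = QL9-loaded vesicles with DMSO vehicle in the same plate row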). The conditions noted are these: 2C mouse CD8+ T cells, at 7 µM, stronger effect = lower value; double positive events: measured here: CD8+/vesicle+ event percentage.
For assay [7], the target named is Integrin beta-1 (Homo sapiens) + Integrin alpha-4 (Homo sapiens) (UniProt P13612+P05556). Briefly: inhibition of HUTS-21 binding to VLA-4, pilot screen, VLA-4 allosteric modulator project, U937 cells, HUTS-21 mAb, flow cytometry, validation set (AID 2674;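 active means inhibition above 50%, about 3 SD of the validation set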;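 further: antibody binding induced by the VLA-4 ligand LDV present at three times its Kd; 0% = LDV ligand with antibody and no compound and 100% = antibody without LDV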). The settings on record: HUTS-21 LIBS mAb binding, at 6.7 µM, stronger effect = higher value, binding induced by LDV ligand.

A short description of assay [8]: superoxide lowering in aged yeast cells, pilot screen, validation compound set (AID 2706;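 active means superoxide response below 65% of plate, a cut near 3 SD across the whole screen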;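 further: yeast exposed to compound for one week at 30 degrees C before staining; 100% = mean of all compound wells on the same plate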). The settings on record: S. cerevisiae aging, superoxide DHE fluorescence; at 10 µM; stronger effect = lower value.
Assay [9] concerns the target Beta-adrenergic receptor kinase 1 (Homo sapiens) (UniProt P25098). Briefly: GRK2 binders displacing RNA aptamer, biochemical, validation, human GRK2, bead flow cytometry (AID 488806;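 active means aptamer binding inhibition above 30%, about 3 SD of noise from non-fluorescent compounds; inactive means inhibition at or below 30%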). The conditions noted are these: bead-bound GRK2, FAM-aptamer displacement, at 10 µM, stronger effect = higher value.
Assay [10] concerns the target Beta-2 adrenergic receptor (Homo sapiens) (UniProt P07550). The experiment in a line: beta2AR agonists driving receptor internalization, pilot screen, cell-based, FAP fluorogen, flow cytometry, validation set (AID 504459;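 active means percent response above 42, roughly 3 SD of non-fluorescent test compounds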;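 further: agonist-driven loss of surface beta2AR via internalization measured by FAP dye flow cytometry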). The conditions noted are these: Am2.2-beta2AR cells, FAP surface receptor flow cytometry; at 10 µM; stronger effect = higher value.
Assay [11] deals with AP-2 complex subunit beta (Homo sapiens) (UniProt P63010). Briefly: inhibitors of arrestin peptide binding to AP2, pilot screen, biochemical, validation set, GST-AP2 beads, flow cytometry (AID 504541;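 active means inhibition above 54%, about 3 SD of non-fluorescent compounds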;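 further: AP2 carries R879A mutation and is captured from E. coli lysate; bead-bound FITC arrestin peptide fluorescence measuring arrestin peptide binding to AP2; 0% = DMSO wells and 100% = excess unlabeled arrestin peptide control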). The conditions noted are these: FITC arrestin peptide, at 10 µM, stronger effect = higher value, AP2 beta2 appendage fragment, R879A mutant.
Assay [12] is described as follows: yeast V-ATPase proton transport modulators, S. cerevisiae, pHLuorin, HTS validation (AID 504600; in the data active means response above about 15%;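 further: plate controls were DMSO for no effect and reference compound for full effect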). The conditions noted are these: S. cerevisiae pHLuorin cytosolic pH, at 10 µM, stronger effect = higher value.
Assay [13] relates to anti-desmoglein-3 scFv antibody binding to human DSG3. Briefly: inhibitors of anti-DSG3 scFv binding to DSG3, pilot screen, biochemical, validation compound set, bead-based, flow cytometry (AID 588368;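 active means binding below the plate cutoff, the plate median minus 3 SD, with a reading above zero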;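 further: signal is the median channel fluorescence of bead-bound GFP antibody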). The settings on record: Protein G beads, DSG3-Fc, scFv-GFP binding, at 10 µM, stronger effect = lower value.
Assay [14] is described as follows: inhibitors of fungal efflux pumps CDR1, CDR2, MDR1, pilot screen, validation compound set, multiplex, phenotypic (AID 588506;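 active means efflux inhibition above 0.42, the validation set average plus 4 SD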;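 further: Nile Red retained in cells so higher fluorescence means more efflux inhibition; 0 = negative control wells and 1 = enniatin B 25 µM full block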). The settings on record: S. cerevisiae pump-expressing triplex, Nile Red efflux flow cytometry; at 10 µM; stronger effect = higher value; the pumps come from Candida albicans.
Assay [15] deals with ATP-binding cassette sub-family B member 6 (Homo sapiens) (UniProt Q9NP58). Briefly: ABCB6 transporter inhibitors, pilot screen, K562-ABCB6 cells, flow cytometry, validation set (AID 588550).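 Further: 0% = DMSO wells and 100% = benzethonium chloride 70 µM positive control.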 The conditions noted are these: K562-ABCB6 porphyrin accumulation, 1 h, at 10 µM, stronger effect = higher value.
Assay [16] in a line: promoters of myeloid differentiation in arrested cells, primary screen, cell-based, GFP/MAC1 double positive, flow cytometry, validation set (AID 588685;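 active means differentiation response of at least 50%, scaled between solvent and reference control, from cells with both markers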;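 further: compound exposure lasts four days before antibody staining and flow analysis; 0% = DMSO wells and 100% = 5 µM fulvestrant positive control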). The conditions noted are these: ER-HoxA9 marrow cells, stronger effect = higher value, normalized: vehicle 0, fulvestrant 100.

Molecules are shown by their SMILES. Inconclusive results are not listed. Active and inactive are the calls of the source.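 How the source made its calls, unless noted: active means inhibition above the screen-wide mean plus 3 SD, about 51%; inactive means the rest.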

ATP-binding cassette sub-family B member 6 (Homo sapiens), sequence (Q9NP58 whole entry, looked up): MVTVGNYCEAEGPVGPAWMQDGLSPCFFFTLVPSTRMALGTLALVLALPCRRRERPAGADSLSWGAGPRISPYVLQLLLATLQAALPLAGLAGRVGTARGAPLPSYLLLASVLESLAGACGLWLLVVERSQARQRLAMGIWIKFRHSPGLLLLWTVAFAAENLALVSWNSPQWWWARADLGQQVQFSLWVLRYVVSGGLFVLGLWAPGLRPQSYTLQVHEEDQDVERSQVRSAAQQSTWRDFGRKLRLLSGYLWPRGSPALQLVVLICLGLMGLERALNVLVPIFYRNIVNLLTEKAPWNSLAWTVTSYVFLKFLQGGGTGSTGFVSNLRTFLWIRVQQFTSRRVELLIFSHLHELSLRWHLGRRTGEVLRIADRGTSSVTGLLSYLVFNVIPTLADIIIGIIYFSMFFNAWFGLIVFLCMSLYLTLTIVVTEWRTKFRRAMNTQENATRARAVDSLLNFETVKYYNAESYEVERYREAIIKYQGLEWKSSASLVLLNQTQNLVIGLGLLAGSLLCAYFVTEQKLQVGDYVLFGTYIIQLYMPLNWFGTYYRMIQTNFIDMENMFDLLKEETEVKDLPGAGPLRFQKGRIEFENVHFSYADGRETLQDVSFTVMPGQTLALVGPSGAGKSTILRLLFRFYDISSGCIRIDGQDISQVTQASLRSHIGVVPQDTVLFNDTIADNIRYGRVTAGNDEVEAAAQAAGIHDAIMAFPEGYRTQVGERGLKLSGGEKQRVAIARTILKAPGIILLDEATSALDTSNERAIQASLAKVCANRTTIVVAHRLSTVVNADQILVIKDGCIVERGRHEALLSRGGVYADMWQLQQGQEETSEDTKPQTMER
Beta-adrenergic receptor kinase 1 (Homo sapiens), sequence (P25098 whole entry, looked up): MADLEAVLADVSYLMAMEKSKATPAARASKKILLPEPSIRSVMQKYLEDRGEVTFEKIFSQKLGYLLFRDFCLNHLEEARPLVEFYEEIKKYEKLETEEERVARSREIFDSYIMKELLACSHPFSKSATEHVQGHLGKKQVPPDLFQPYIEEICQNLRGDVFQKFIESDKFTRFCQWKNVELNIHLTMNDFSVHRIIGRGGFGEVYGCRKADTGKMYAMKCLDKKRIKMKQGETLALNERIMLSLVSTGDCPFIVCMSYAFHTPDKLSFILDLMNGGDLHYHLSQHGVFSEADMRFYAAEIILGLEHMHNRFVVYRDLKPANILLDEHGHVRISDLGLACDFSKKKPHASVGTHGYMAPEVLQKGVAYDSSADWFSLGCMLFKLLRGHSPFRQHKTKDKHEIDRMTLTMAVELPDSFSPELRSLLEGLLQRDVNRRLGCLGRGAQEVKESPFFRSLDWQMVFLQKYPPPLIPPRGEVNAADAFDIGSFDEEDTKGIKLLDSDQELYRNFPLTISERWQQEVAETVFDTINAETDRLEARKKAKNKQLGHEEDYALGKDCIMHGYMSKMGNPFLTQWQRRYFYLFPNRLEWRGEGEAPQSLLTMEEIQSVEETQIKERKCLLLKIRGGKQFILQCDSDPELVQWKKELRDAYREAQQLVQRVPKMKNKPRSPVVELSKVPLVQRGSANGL
Integrin beta-1 (Homo sapiens) + Integrin alpha-4 (Homo sapiens), sequence (P05556 whole entry, looked up): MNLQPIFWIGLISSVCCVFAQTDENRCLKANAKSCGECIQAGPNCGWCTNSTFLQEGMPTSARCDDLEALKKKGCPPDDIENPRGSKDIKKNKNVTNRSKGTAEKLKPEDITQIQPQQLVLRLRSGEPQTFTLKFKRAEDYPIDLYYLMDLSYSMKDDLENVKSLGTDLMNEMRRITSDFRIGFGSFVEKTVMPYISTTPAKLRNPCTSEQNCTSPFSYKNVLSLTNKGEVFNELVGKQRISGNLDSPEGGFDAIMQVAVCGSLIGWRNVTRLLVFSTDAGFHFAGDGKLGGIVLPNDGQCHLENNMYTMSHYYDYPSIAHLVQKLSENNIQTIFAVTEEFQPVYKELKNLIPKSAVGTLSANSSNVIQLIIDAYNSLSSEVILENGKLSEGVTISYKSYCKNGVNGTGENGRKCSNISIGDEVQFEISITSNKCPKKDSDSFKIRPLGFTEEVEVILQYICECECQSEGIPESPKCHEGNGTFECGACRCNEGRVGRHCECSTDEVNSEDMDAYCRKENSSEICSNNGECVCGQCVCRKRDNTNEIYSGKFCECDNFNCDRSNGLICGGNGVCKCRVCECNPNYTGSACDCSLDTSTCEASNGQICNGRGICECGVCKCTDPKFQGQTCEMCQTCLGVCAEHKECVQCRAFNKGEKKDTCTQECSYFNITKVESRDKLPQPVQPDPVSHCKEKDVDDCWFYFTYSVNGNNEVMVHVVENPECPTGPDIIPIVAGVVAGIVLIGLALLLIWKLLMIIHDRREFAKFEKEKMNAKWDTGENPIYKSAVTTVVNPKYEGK
Integrin beta-1 (Homo sapiens) + Integrin alpha-4 (Homo sapiens), sequence (P13612 whole entry, looked up): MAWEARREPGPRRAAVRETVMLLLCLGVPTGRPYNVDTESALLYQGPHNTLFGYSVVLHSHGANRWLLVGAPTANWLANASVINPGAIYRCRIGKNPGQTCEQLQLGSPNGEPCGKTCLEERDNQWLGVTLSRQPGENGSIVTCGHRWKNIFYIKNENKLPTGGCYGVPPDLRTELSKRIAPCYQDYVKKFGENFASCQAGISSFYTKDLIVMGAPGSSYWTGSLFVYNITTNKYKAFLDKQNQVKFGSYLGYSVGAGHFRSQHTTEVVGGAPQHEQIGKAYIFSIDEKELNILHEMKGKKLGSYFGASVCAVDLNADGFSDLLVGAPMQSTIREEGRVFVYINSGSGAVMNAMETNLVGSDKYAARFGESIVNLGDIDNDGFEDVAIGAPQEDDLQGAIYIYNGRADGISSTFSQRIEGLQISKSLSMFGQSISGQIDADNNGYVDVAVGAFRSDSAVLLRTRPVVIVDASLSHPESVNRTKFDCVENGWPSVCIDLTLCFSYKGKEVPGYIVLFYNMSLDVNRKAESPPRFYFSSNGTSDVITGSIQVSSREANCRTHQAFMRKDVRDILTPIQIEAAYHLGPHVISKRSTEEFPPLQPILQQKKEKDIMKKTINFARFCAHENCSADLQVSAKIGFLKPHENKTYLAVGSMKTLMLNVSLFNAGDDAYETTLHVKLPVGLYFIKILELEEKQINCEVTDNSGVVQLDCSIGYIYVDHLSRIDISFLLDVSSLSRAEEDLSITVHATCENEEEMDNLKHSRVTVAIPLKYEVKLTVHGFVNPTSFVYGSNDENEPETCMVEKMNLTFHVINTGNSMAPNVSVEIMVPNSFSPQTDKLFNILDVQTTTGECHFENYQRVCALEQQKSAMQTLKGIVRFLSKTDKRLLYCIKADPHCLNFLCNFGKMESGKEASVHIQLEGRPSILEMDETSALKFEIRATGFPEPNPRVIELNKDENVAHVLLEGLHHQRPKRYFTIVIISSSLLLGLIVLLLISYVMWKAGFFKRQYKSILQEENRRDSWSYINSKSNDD
Beta-2 adrenergic receptor (Homo sapiens), sequence (P07550 whole entry, looked up): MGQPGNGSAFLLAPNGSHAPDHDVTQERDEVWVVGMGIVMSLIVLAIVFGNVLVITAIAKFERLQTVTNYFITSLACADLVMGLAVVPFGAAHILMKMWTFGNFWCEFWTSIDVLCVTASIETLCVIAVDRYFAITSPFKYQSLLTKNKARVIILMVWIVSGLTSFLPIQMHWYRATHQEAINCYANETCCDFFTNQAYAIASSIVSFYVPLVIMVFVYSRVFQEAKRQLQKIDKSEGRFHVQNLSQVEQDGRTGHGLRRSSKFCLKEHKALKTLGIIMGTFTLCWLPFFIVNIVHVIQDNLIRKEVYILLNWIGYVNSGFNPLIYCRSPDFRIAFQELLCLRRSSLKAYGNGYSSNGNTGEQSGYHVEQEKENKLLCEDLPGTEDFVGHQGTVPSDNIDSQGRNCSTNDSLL
AP-2 complex subunit beta (Homo sapiens), sequence (P63010 whole entry, looked up, the tested form may be a part, one chain of several): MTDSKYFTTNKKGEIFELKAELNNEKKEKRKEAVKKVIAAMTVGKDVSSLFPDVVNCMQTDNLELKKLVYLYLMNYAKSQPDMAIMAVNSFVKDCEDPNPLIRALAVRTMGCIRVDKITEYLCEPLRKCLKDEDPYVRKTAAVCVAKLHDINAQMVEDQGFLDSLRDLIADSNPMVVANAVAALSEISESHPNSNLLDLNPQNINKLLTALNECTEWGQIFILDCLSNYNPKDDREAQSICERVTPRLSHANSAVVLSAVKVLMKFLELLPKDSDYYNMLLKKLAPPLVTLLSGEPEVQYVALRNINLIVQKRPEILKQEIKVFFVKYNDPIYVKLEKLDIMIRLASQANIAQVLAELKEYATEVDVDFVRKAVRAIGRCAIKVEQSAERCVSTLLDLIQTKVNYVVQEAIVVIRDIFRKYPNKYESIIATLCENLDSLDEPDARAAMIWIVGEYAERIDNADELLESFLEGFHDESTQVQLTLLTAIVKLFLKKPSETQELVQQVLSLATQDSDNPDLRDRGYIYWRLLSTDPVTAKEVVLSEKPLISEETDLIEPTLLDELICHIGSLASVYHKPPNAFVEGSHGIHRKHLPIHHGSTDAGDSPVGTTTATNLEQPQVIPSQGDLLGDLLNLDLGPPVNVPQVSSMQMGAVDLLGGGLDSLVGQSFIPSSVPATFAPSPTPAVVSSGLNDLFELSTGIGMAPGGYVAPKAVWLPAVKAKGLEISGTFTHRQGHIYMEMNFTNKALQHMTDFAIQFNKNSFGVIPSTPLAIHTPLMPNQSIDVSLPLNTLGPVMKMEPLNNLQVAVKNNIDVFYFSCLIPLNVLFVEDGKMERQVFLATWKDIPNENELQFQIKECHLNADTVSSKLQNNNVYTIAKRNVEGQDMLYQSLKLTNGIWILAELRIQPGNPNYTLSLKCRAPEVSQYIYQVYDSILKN

As a reminder, the inhibition is the relative decrease from the control value, in per cent. Consider `CC[C@H]1CN2CCc3cc(OC)c(OC)cc3[C@@H]2C[C@@H]1C[C@H]1NCCc2cc(OC)c(OC)cc21`, for which the percent of DMSO control GFP in [1] was 110% (inactive). Further, the GFP response vs DMSO in [2] was 103% (inactive); in assay [4], 106% (inactive). Moreover, the percent response of DMSO control in assay [3] is 94.5% (inactive). In [5], the GFP response, % of DMSO is 99.9% (inactive). Besides, the double positive events in assay [6] is 60.1%. Besides, the vesicle binding response in assay [6] was 140% (inactive). Besides, the values for the inhibition in assay [7], in [11] and in assay [15] were -27.9% (inactive), 3.93% (inactive) and -66% (inactive), respectively. Also, the superoxide response (% of plate) in assay [8] was 86.3% (inactive). The aptamer binding inhibition in assay [9] is -7% (inactive). Also, the response was 10.4% (inactive) in assay [10] and -3.02% (inactive) in assay [12]. Further, the binding (% of control) in assay [13] was 106% (inactive). Also, in [14], the efflux inhibition (fraction of control) was -0.24 (inactive). Also, the differentiation response in [16] is 14.4% (inactive).
With `COC(=O)CCC(=O)CN`, the percent of DMSO control GFP in assay [1] is 102% (inactive). Besides, the GFP response vs DMSO in assay [2] was 106% (inactive); in assay [4], 118% (inactive). Also, the percent response of DMSO control in assay [3] was 110% (inactive). In addition, in assay [5], the GFP response, % of DMSO is 113% (inactive). In [6], the double positive events was found to be 62.2%. Besides, the vesicle binding response in assay [6] was 148% (inactive). Further, the figures for the inhibition in assay [7], in assay [11] and in [15] were -5.11% (inactive), 7.22% (inactive) and 5% (inactive), respectively. For the same compound, the superoxide response (% of plate) in assay [8] is 94% (inactive). Also, the aptamer binding inhibition in assay [9] is -3% (inactive). The response is 1.35% (inactive) in assay [10] and -6.15% (inactive) in assay [12]. For the same compound, the binding (% of control) in assay [13] is 102% (inactive). For the same compound, the efflux inhibition (fraction of control) in [14] is -0.11 (inactive). Besides, the differentiation response in [16] is 7.13% (inactive).
`O=C(NCCNc1ccc(Cl)cc1[N+](=O)[O-])c1cccnc1`: in assay [1], the percent of DMSO control GFP was 100% (inactive). Besides, the GFP response vs DMSO in assay [2] is 102% (inactive); in assay [4], 106% (inactive). The percent response of DMSO control in assay [3] was 102% (inactive). The GFP response, % of DMSO in assay [5] is 98.9% (inactive). Also, the double positive events in assay [6] amounted to 57.5%. Moreover, the vesicle binding response in assay [6] is 13.3% (inactive). Besides, the inhibition was 5.41% (inactive) in assay [7], 20% (inactive) in assay [11] and 4% (inactive) in [15]. For the same compound, the superoxide response (% of plate) in assay [8] is 102% (inactive). The aptamer binding inhibition in assay [9] is -6% (inactive). Further, the figures for the response in assay [10] and in assay [12] were -6.88% (inactive) and 0.22% (inactive), respectively. For the same compound, the binding (% of control) in [13] is 100% (inactive). The efflux inhibition (fraction of control) in assay [14] was -0.22 (inactive). Moreover, the differentiation response in assay [16] was 8.02% (inactive).
Turning to `COc1ccc(O)c(C2=Nc3ccccc3N=C(c3ccccc3)C2)c1`, the percent of DMSO control GFP in assay [1] was 94.6% (inactive). Further, the GFP response vs DMSO was 126% (inactive) in assay [2] and 71.5% (inactive) in [4]. In addition, the percent response of DMSO control in assay [3] is 116% (inactive). Further, in assay [5], the GFP response, % of DMSO was 85.2% (inactive). This compound registered a double positive events in assay [6] of 58.3%. In assay [6], the vesicle binding response is 139% (inactive). The inhibition was -10% (inactive) in [7], 13% (inactive) in [11] and 12% (inactive) in assay [15]. Besides, the superoxide response (% of plate) in assay [8] was 96.7% (inactive). In addition, in assay [9], the aptamer binding inhibition was 4% (inactive). The response is -11.7% (inactive) in [10] and -3.39% (inactive) in [12]. The binding (% of control) in [13] was 96.9% (inactive). In addition, the efflux inhibition (fraction of control) in assay [14] is 0.34 (inactive). In addition, the differentiation response in assay [16] is 2.46% (inactive).
In the case of `NC(=O)c1ccccc1O`, the percent of DMSO control GFP in [1] was 103% (inactive). In addition, the GFP response vs DMSO in [2] was 108% (inactive); in [4], 95.8% (inactive). Further, the percent response of DMSO control in assay [3] is 92.8% (inactive). For the same compound, in [5], the GFP response, % of DMSO is 97.4% (inactive). Also, the double positive events in [6] is 64.5%. In addition, the vesicle binding response in assay [6] was 199% (inactive). Besides, the inhibition in assay [7] is 11.1% (inactive); in assay [11], 33.5% (inactive); in assay [15] it was 3% (inactive). Also, in assay [8], the superoxide response (% of plate) is 95.9% (inactive). In addition, the aptamer binding inhibition in [9] is -1% (inactive). For the same compound, the response was 6.88% (inactive) in assay [10] and -2.79% (inactive) in [12]. In addition, the binding (% of control) in assay [13] was 100% (inactive). Further, in [14], the efflux inhibition (fraction of control) was 1.03 (active). Besides, the differentiation response in [16] was 10.3% (inactive).
